Experimental data published in the supplement of paper PMC10849652.
The full data set covers some 7,900 targets. This sample favours those with a hit. About 0.6% of all pairs of compound and target were hits. Values without a mark were called inactive.

Compound: C[C@@H](Oc1cc(-c2cnn(C3CCNCC3)c2)cnc1N)c1c(Cl)ccc(F)c1Cl [crizotinib]
Test: log2 fold change, soluble protein after heating vs DMSO (PISA); higher = thermal stabilisation; K562 cells, 10 uM, 30 min; active = over 0.2 and 3.5 SD of the protein, either way, in both replicates (recomputed)
Outline: (§1)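 K562 cells at 2×10^6 cells/mL were given 10 μM compound for 30 min. Aliquots then went through 3 min of heating across 48°C-58°C, were pooled, and were extracted in PBS with 0.5% NP-40 at 4°C, and the supernatant after 21,000xg for 90 min was quantified by TMTpro 16plex LC-MS/MS with channel sums equalised. Thermal stability relative to control samples, from duplicates, is given as log2 fold change.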

Chain of UniProt P07711 (P07711 whole entry, looked up): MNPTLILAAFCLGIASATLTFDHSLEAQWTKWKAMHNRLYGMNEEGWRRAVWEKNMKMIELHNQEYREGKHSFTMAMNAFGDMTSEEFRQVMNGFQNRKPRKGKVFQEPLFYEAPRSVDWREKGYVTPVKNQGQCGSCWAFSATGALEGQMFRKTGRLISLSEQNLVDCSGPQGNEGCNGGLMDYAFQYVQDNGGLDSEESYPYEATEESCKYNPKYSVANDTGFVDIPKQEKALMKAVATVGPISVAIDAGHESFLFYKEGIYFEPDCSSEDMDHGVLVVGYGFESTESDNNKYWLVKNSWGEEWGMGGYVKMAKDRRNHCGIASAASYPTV
Chain of UniProt O75071 (O75071 whole entry, looked up): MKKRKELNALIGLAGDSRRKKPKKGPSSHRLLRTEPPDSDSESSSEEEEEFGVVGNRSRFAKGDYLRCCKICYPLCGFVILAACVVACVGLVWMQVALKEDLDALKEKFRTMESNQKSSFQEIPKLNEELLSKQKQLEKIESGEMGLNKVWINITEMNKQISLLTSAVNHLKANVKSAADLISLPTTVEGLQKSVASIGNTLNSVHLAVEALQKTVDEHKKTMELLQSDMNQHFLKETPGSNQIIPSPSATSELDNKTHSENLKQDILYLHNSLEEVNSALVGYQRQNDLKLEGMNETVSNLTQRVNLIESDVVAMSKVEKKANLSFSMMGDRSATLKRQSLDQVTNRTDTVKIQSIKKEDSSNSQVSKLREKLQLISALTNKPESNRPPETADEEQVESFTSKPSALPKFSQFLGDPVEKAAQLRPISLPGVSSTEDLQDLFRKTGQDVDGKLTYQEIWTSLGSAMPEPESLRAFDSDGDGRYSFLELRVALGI
Chain of UniProt Q01780 (Q01780 whole entry, looked up): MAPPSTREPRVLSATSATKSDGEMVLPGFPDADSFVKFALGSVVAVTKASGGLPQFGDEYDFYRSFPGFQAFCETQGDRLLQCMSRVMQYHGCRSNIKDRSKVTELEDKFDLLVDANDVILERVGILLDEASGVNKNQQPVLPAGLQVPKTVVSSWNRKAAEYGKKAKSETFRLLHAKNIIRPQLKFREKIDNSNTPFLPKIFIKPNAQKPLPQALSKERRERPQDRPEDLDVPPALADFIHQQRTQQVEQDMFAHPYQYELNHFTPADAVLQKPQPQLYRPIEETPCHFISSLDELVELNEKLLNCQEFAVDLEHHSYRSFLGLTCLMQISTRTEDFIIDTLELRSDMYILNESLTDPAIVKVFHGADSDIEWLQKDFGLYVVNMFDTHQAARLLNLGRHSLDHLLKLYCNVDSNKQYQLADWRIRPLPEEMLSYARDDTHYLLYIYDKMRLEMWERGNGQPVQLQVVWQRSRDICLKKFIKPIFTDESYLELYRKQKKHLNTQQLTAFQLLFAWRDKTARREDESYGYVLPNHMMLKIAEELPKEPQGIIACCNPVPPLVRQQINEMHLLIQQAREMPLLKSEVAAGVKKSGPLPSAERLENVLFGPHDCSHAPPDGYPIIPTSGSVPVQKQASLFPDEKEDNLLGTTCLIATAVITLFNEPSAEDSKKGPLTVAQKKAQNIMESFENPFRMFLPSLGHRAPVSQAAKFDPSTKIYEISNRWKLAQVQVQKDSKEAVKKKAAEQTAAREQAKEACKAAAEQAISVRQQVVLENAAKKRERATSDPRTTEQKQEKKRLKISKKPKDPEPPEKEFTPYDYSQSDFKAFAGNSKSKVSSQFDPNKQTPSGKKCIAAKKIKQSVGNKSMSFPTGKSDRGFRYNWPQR
Chain of UniProt P18074 (P18074 whole entry, looked up): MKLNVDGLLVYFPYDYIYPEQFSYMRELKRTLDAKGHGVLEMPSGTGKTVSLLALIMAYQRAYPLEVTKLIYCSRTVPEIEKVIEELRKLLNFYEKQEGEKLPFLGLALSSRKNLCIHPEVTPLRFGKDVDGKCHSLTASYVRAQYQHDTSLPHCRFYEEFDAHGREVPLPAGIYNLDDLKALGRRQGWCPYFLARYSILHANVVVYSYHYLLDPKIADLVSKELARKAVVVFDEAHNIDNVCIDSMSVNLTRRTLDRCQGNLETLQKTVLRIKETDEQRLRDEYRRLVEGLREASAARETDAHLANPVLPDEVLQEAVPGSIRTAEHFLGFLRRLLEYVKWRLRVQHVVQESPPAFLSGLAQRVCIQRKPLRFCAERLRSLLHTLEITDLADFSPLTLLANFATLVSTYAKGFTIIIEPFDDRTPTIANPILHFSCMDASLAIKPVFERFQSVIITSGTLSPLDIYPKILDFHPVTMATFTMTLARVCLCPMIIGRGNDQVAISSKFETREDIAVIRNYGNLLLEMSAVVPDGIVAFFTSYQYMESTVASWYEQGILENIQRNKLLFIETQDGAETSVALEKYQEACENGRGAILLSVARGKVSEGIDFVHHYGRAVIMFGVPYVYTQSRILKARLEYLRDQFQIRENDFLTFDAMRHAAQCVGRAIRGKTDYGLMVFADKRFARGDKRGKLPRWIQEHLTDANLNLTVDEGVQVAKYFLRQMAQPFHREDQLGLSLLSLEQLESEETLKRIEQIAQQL
Chain of UniProt P24534 (P24534 whole entry, looked up): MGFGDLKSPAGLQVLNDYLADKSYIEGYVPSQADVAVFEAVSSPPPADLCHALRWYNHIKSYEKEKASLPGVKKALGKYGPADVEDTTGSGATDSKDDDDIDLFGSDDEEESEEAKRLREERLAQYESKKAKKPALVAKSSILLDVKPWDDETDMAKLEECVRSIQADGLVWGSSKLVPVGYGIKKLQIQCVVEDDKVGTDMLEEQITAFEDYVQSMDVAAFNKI
Chain of UniProt Q16850 (Q16850 whole entry, looked up): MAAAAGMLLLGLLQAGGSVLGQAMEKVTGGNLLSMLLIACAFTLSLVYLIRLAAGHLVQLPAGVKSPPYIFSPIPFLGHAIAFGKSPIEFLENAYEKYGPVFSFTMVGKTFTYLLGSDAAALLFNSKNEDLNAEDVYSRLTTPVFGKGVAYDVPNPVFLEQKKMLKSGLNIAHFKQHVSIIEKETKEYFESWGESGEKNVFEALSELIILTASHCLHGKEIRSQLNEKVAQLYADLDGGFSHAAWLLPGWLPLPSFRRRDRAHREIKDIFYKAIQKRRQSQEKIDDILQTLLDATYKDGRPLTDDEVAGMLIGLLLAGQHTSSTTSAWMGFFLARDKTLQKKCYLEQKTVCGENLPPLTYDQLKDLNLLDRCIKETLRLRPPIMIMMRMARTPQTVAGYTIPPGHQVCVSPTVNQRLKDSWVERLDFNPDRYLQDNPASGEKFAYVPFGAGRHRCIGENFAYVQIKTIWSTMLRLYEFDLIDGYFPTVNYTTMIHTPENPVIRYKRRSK
Chain of UniProt O60911 (O60911 whole entry, looked up): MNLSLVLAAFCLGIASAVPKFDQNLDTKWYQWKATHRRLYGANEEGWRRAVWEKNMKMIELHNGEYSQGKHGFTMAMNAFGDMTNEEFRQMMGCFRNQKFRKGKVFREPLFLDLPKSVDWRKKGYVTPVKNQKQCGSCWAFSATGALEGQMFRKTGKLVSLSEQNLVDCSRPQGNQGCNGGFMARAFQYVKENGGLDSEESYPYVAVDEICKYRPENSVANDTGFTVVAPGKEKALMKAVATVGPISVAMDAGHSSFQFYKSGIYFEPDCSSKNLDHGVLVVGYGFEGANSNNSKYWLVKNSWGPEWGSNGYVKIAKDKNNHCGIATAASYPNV
Chain of UniProt Q9NXW2 (Q9NXW2 whole entry, looked up): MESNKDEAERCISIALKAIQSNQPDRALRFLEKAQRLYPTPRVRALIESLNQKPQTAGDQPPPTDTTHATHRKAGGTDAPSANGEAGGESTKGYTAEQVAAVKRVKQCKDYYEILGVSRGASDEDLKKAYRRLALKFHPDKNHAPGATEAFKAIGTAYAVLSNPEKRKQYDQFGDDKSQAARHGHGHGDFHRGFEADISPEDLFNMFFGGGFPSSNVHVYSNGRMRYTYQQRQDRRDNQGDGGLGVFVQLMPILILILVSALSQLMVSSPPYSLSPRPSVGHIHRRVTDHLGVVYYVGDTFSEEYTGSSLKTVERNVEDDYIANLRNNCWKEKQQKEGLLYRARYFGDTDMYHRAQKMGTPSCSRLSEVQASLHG
Chain of UniProt P13498 (P13498 whole entry, looked up): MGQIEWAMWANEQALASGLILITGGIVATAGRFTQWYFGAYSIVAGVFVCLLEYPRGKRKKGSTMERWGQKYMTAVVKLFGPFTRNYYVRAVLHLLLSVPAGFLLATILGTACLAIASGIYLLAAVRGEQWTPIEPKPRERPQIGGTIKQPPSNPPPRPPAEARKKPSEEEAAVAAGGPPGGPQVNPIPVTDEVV
Chain of UniProt Q5QJE6 (Q5QJE6 whole entry, looked up): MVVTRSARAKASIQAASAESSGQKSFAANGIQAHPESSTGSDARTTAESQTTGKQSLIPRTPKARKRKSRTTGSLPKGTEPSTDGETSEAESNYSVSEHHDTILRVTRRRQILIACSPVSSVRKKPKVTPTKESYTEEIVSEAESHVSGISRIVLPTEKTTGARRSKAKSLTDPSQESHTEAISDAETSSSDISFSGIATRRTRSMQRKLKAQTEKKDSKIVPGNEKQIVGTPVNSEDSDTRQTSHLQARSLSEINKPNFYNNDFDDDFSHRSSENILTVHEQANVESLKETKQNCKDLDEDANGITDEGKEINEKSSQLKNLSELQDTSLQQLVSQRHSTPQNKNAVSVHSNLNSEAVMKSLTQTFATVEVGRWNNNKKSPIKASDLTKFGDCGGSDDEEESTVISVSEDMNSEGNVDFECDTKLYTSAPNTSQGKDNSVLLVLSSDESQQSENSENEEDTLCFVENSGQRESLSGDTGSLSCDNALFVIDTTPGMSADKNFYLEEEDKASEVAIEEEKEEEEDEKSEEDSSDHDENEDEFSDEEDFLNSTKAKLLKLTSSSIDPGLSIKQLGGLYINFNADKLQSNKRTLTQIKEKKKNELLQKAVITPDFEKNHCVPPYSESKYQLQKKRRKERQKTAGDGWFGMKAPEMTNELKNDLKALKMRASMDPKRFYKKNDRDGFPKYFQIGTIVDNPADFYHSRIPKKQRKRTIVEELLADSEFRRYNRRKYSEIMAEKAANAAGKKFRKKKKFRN

Target | log2 fold change
DOCK8 (UniProt Q8NF50) | -0.011
EEF1B2 (UniProt P24534) | -0.018
CTSL (UniProt P07711) | -0.489 (active)
DNM2 (UniProt P50570) | -0.082
EIF2AK1 (UniProt Q9BQI3) | 0.015
DIAPH1 (UniProt O60610) | -0.152
DUS2 (UniProt Q9NX74) | 0.048
ERCC2 (UniProt P18074) | 0.059
DYNC1LI2 (UniProt O43237) | 0.079
DYNC1I2 isoform 5 (UniProt Q13409) | 0.055
DIP2A (UniProt Q14689) | 0.087
DMXL1 (UniProt Q9Y485) | -0.092
DDOST (UniProt P39656) | -0.051
DHFR (UniProt P00374) | 0.956 (active)
CUX1 isoform 3 (UniProt P39880) | -0.023
DNAJB12 (UniProt Q9NXW2) | -0.029
CTSV (UniProt O60911) | -1.59 (active)
EFCAB14 (UniProt O75071) | -0.301 (active)
EXOC5 (UniProt O00471) | -0.279 (active)
DUS3L (UniProt Q96G46) | 0.112

Target | log2 fold change
EFL1 (UniProt Q7Z2Z2) | -0.055
DYRK1A isoform 2 (UniProt Q13627) | -0.181
FAF2 (UniProt Q96CS3) | -0.056
ETNK1 (UniProt Q9HBU6) | -0.022
EIF4G1 isoform 8 (UniProt Q04637) | -0.314
DNAH5 (UniProt Q8TE73) | 0.145
EEA1 (UniProt Q15075) | -0.007
DBT (UniProt P11182) | -0.01
FAM118A (UniProt Q9NWS6) | -0.112
CUX1 isoform 2 (UniProt Q13948) | -0.063
DNAH11 (UniProt Q96DT5) | 0.071
EXOSC10 (UniProt Q01780) | 0.043
CYBA (UniProt P13498) | -0.108
FADS1, A0A0A0MR51 | -0.049
FAM117A (UniProt Q9C073) | -0.166
EEF1AKNMT (UniProt Q8N6R0) | -0.059
CYP51A1 (UniProt Q16850) | 0.12
FAM83D (UniProt Q9H4H8) | -0.061
DNTTIP2 (UniProt Q5QJE6) | -0.028
EED, A0A5F9ZI63 | 0.045

Compound: C[C@@H]1COCCN1C2=NC(=NC(=C2)C3(CC3)S(=O)(=O)C)C4=C5C=CNC5=CC=C4
Test: as above
Outline: as §1

Target | log2 fold change
DOCK8 (UniProt Q8NF50) | -0.075
EEF1B2 (UniProt P24534) | -0.073
CTSL (UniProt P07711) | -0.02
DNM2 (UniProt P50570) | 0.062
EIF2AK1 (UniProt Q9BQI3) | 0.015
DIAPH1 (UniProt O60610) | -0.054
DUS2 (UniProt Q9NX74) | 0.084
ERCC2 (UniProt P18074) | -0.046
DYNC1LI2 (UniProt O43237) | -0.283
DYNC1I2 isoform 5 (UniProt Q13409) | -0.035
DIP2A (UniProt Q14689) | 0.159
DMXL1 (UniProt Q9Y485) | 0.002
DDOST (UniProt P39656) | -0.065
DHFR (UniProt P00374) | -0.015
CUX1 isoform 3 (UniProt P39880) | 0.086
DNAJB12 (UniProt Q9NXW2) | 0.038
CTSV (UniProt O60911) | 0.099
EFCAB14 (UniProt O75071) | 0.083
EXOC5 (UniProt O00471) | -0.017
DUS3L (UniProt Q96G46) | 0.019

Target | log2 fold change
EFL1 (UniProt Q7Z2Z2) | 0.074
DYRK1A isoform 2 (UniProt Q13627) | 0.045
FAF2 (UniProt Q96CS3) | 0.042
ETNK1 (UniProt Q9HBU6) | 0.088
EIF4G1 isoform 8 (UniProt Q04637) | -0.206
DNAH5 (UniProt Q8TE73) | -0.007
EEA1 (UniProt Q15075) | -0.014
DBT (UniProt P11182) | -0.014
FAM118A (UniProt Q9NWS6) | 0.044
CUX1 isoform 2 (UniProt Q13948) | 0.029
DNAH11 (UniProt Q96DT5) | 0.062
EXOSC10 (UniProt Q01780) | 0.063
CYBA (UniProt P13498) | 0.024
FADS1, A0A0A0MR51 | -0.019
FAM117A (UniProt Q9C073) | -0.013
EEF1AKNMT (UniProt Q8N6R0) | 0.006
CYP51A1 (UniProt Q16850) | -0.162
FAM83D (UniProt Q9H4H8) | 0.021
DNTTIP2 (UniProt Q5QJE6) | -0.051
EED, A0A5F9ZI63 | -0.047
